In the supplement of paper PMC12494721:
Counter-ions that a name gives are not always drawn.

System: Escherichia coli IAI1
Assay: growth (OD595) fold change vs plate DMSO controls (fold change (ratio)); higher = more growth
Conditions: incubation time: 27 h, anaerobic, 37 °C
Outline: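 The 96-well mGAM cultures had been kept anaerobic for 27 h at 37 °C before being shaken and read at 595 nm. Blank subtraction, compound background correction with 20 µM compound solutions in water, and a calibration factor of 5 turned the readings into OD. Growth is given as the fold change versus the median of plate DMSO controls. Fold changes above 1.5 were set to NA, and the values are means of 2 biological replicates.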

Row | Structure (SMILES) | growth
1 | CN1CCC(=C2c3ccccc3CCc3cccnc32)CC1 [Azatadine maleate] (20 µM) | 0.983
2 | CC(=O)OC[C@H]1O[C@@H]([S-])[C@H](OC(C)=O)[C@@H](OC(C)=O)[C@@H]1OC(C)=O.CCP(CC)CC.[Au+] [Auranofin] (20 µM) | 1.02
3 | C=CCOC(Cn1ccnc1)c1ccc(Cl)cc1Cl (centres undefined) (20 µM) | 0.991
4 | CC[C@H](C)C(=O)O[C@H]1CCC=C2C=C[C@H](C)[C@H](CC[C@@H]3C[C@@H](O)CC(=O)O3)[C@H]21 [Mevastatin] (20 µM) | 1
5 | NS(=O)(=O)c1cc2c(cc1Cl)NC(Cc1ccccc1)NS2(=O)=O (centres undefined) [Benzylhydrochlorothiazide] (20 µM) | 1.05
6 | O=c1[nH]c(=O)n(C2CCCO2)cc1F (centres undefined) [Tegafur] (20 µM) | 0.975
7 | Cc1nn(C)c(Oc2ccccc2)c1/C=N/OCc1ccc(C(=O)OC(C)(C)C)cc1 (20 µM) | 1.03
8 | CS(=O)(=O)OCCCCOS(C)(=O)=O [Busulfan] (20 µM) | 1.07
9 | CCSc1ccc2c(c1)N(CCCN1CCN(C)CC1)c1ccccc1S2 [Thiethylperazine maleate] (20 µM) | 1.05
10 | Cc1ncc([N+](=O)[O-])n1C [Dimetridazole] (20 µM) | 1.02
11 | CC[C@@H]1C(=O)OC[C@@H]1Cc1cncn1C [Pilocarpine nitrate] (20 µM) | 1
12 | Clc1ccc(C(Cn2ccnc2)OCc2ccsc2Cl)c(Cl)c1 (centres undefined) [Tioconazole] (20 µM) | 0.866
13 | c1coc(CNc2ncnc3[nH]cnc23)c1 [Kinetin] (20 µM) | 1.05
14 | CC1(C)O[C@@H]2C[C@H]3[C@@H]4CCC5=CC(=O)CC[C@]5(C)[C@@]4(F)[C@@H](O)C[C@]3(C)[C@]2(C(=O)CCl)O1 [Halcinonide] (20 µM) | 1.01
15 | CC(=O)N[C@@H](CC(C)C)C(=O)O [N-Acetyl-L-leucine] (20 µM) | 0.831
16 | COc1cccc(CCc2ccccc2OCC(CN(C)C)OC(=O)CCC(=O)O)c1 (centres undefined) [Sarpogrelate hydrochloride] (20 µM) | 0.978
17 | CN1CCC(=C2c3ccccc3CCc3sccc32)CC1 [Pizotifen malate] (20 µM) | 1.03

Row | Structure (SMILES) | growth
18 | Oc1ccc2ccccc2c1N=Nc1ccccc1 [Sudan I (1-phenylazo-2-hydroxynaphthalene)] (20 µM) | 1.06
19 | CC(C)(C)c1ccc(C(=O)CCCN2CCC(OC(c3ccccc3)c3ccccc3)CC2)cc1 [Ebastine] (20 µM) | 1
20 | O=c1oc2cc(O)ccc2s1 [Tioxolone] (20 µM) | 1.01
21 | CCCOc1ccc(C(=O)OCCN(CC)CC)cc1N [Proparacaine hydrochloride] (20 µM) | 1.08
22 | CC(C)NC[C@H](O)COc1cccc2ccccc12 [(S)-(-)-Propranolol hydrochloride] (20 µM) | 1.03
23 | COc1cc(C(=O)NCc2ccc(OCCN(C)C)cc2)cc(OC)c1OC [Trimethobenzamide hydrochloride] (20 µM) | 1.08
24 | N[C@@H](Cc1cc(I)c(Oc2cc(I)c(O)c(I)c2)c(I)c1)C(=O)O [(L) Thyroxine] (20 µM) | 0.975
25 | O=C(NCC(O)CO)c1c(I)c(C(=O)NCC(O)CO)c(I)c(N(CCO)C(=O)CO)c1I (centres undefined) [Ioversol] (20 µM) | 0.998
26 | CCCCC[C@H](O)/C=C/[C@H]1[C@H](O)CC(=O)[C@@H]1CCCCCCC(=O)O [Alprostadil] (20 µM) | 0.977
27 | CC(C)(CO)[C@@H](O)C(=O)NCCCC(=O)O [Hopantenate calcium] (20 µM) | 0.997
28 | Cc1nnc(NS(=O)(=O)c2ccc(N)cc2)s1 [Sulfamethizole] (20 µM) | 1.05
29 | OC[C@H](O)C(O)[C@@H](O)CO [L-Arabinitol] (50 µM) | 0.995
30 | CN/C(=N\CCSCc1nc[nH]c1C)NC#N [Cimetidine] (20 µM) | 1.02
31 | CCN(CC)C(=O)/C(C#N)=C/c1cc(O)c(O)c([N+](=O)[O-])c1 [Entacapone] (20 µM) | 0.974
32 | OC(CNCC(O)C1CCc2cc(F)ccc2O1)C1CCc2cc(F)ccc2O1 (centres undefined) [Nebivolol hydrochloride] (20 µM) | 0.992
33 | CCN(CC)CC(=O)Nc1c(C)cccc1C [Lidocaine hydrochloride] (20 µM) | 0.973
34 | C[C@H](NCc1ccc(OCc2cccc(F)c2)cc1)C(N)=O [Safinamide] (20 µM) | 0.992
